Out of some 16,000 compounds screened, about 5,100 (32%) were called active. About 25% were inconclusive and are not listed. This is one part of the list. Values without a mark were called inactive. Calls come from the whole dose curve; as a rule, active = well fitted curve in the direction sought with a large enough effect; inconclusive = small, poorly fitted or top-dose-only effect, or effect the other way; inactive = no such curve, though single readings can be large or run the other way.
Target: Cytochrome P450 3A4 (Homo sapiens) (UniProt P08684)
Test: Cytochrome panel assay with activity outcomes
Settings: recombinant CYP, pro-luciferin dealkylation, luminescence, p450-cyp3a4; series mostly up to 57.1 µM
% is set by controls: 0 for no effect and ±100 for the full control effect.

Sequence of Cytochrome P450 3A4 (Homo sapiens) (P08684 whole entry, looked up): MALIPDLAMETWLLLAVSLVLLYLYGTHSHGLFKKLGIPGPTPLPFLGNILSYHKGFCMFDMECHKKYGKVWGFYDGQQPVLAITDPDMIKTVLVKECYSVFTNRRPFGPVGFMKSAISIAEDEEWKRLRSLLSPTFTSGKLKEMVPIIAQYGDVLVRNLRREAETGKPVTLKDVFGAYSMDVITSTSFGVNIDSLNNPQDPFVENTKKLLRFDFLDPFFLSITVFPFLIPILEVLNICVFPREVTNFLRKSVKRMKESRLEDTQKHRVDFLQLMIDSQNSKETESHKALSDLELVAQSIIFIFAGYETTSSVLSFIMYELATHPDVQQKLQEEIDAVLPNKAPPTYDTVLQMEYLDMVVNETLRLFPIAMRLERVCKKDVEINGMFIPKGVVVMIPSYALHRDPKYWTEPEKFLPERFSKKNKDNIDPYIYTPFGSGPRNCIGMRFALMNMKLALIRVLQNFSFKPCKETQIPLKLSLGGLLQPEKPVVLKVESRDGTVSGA

| Compound | AC50 | activity, negative = inhibition |
| --- | --- | --- |
| Cc1ccc(NC(=O)NNS(=O)(=O)c2ccc(Br)cc2)cc1 | inactive |  |
| COC(=O)C[C@@H]1O[C@H]1[C@H](C)[C@@H](OC)C(C)C | 3.98 µM (active) |  |
| C=CC[C@@H]1C=C[C@H](O/N=C2\c3cc(OC)ccc3O[C@H](c3cccc(OC)c3)[C@H]2O)[C@H](CO)O1 |  | -80.3% [at 11.4 µM] |
| C/C(=N\OC(=O)c1cccc(C)c1)c1sc(-c2ccccc2)nc1C | inactive |  |
| COC(=O)[C@@]1(Cc2ccc(F)cc2)[C@H]2c3cc(C(=O)N4CCCC4)n(CCc4ccc(O)c(O)c4)c3C[C@H]2CN1C(=O)c1ccccc1 | 2.51 µM (active) |  |
| CCn1c(SCC(=O)Nc2nc3ccc(C)cc3s2)nc2c(c1=O)SC(C)C2 (stereo unspecified) | 5.01 µM (active) |  |
| O=C(O)C(=O)/C=C(\O)c1ccc(Br)cc1 |  | -7.81% [at 11.4 µM] |
| Cn1c(=O)c(-c2cc(F)cc(F)c2)nc2cnc(N3CCOCC3)nc21 | inactive |  |
| O=C(O)CCC(=O)Nc1ccc(C(=O)N2CCCCC2)cc1 | inactive |  |
| NC(=NCc1ccccc1)NC(=O)c1nc(Cl)c(N)nc1N | inactive |  |
| CN(C)S(=O)(=O)c1ccc(NC(=O)c2cc(F)c(F)cc2Cl)cc1 | inactive |  |
| COC(=O)C(NC(=O)c1ccc(F)cc1)(Nc1ncc(S(=O)(=O)c2ccc([N+](=O)[O-])cc2)s1)C(F)(F)F (stereo unspecified) | 5.01 µM (active) |  |
| CCCCc1ccc(NC(=S)NCc2cccs2)cc1 |  | -10% [at 2.29 µM] |
| CCCCCCCCCCCCCCCC(=O)NC[C@@H](COP(=O)([O-])OCC[N+](C)(C)C)OCC | 25.1 µM (active) |  |
| OC[C@@H]1O[C@@H](n2cnc3c(NC4CCCC4)ncnc32)[C@@H](O)[C@H]1O | inactive |  |
| CN(C)Cc1ccccc1-c1ccc2ncnc(N3CCOCC3)c2c1 | 20 µM (active) |  |
| CC(C)C(=O)NCCn1ccc2ccccc21 | 12.6 µM (active) |  |
| COCOc1ccc(Br)cc1C(=O)[C@H]1O[C@H]1c1cccc(OC)c1 | 3.98 µM (active) |  |
| O[C@@H](c1cc([C@@]23C[C@H]4CC[C@@H]2C[C@H](C4)C3)nc2c(Cl)cc(Cl)cc12)[C@@H]1CCCCN1 |  | -22.3% [at 11.4 µM] |

| Compound | AC50 | activity, negative = inhibition |
| --- | --- | --- |
| Cn1c(=O)cc(SCC(=O)NCCN2CCN(c3ccccc3F)CC2)c2cc(Cl)ccc21 | 14.1 µM (active) |  |
| CCSC(=N)N | inactive |  |
| CCCCN(C(=O)NC(=O)Nc1ccccc1OCC)S(C)(=O)=O | inactive |  |
| COc1cc2nc3c(c([Si](C)(C)C(C)(C)C)c2cc1OC)Cn1c-3cccc1=O | 3.98 µM (active) |  |
| COC(=O)[C@H](C)[C@H]1C[C@]1(C)[C@H](NC(=O)OCc1ccccc1)c1ccccc1 | 7.94 µM (active) |  |
| COC(=O)[C@@]1(Cc2ccc(F)cc2)[C@H]2c3cc(C(=O)N4CCCC4)n(CCc4ccc(OC)c(Br)c4)c3C[C@H]2CN1C(=O)c1ccccc1 | 2.51 µM (active) |  |
| O=C(O)[C@@H]1[C@@H](C(=O)Nc2ncccn2)[C@@H]2C=C[C@@H]1O2 |  | -13% [at 11.4 µM] |
| NOCC(=O)O | inactive |  |
| O=C(Nc1cc2c(oc1=O)CCCC2=O)c1ccc(Cl)cc1 | inactive |  |
| Cc1ccc(Cl)cc1-n1c(=O)cc(N2CC(C)OC(C)C2)[nH]c1=O (stereo unspecified) | inactive |  |
| CC(C)[C@H]1C(=O)C(C(N)=O)=C(O)[C@]2(O)C(=O)C3=C(O)c4c(O)ccc(N(C)C)c4C[C@H]3C[C@@H]12 | inactive |  |
| O=S1(=O)N[C@H]2CC[C@@H]3NS(=O)(=O)N[C@H]4CC[C@H](N1)N4S(=O)(=O)N23 |  | 5.02% [at 11.4 µM] |
| CCn1c(SCC(=O)Nc2ccc3c(c2)OCCO3)nc2c(c1=O)SC(C)C2 (stereo unspecified) | 10 µM (active) |  |
| CCn1c(SCc2nc3ccccc3[nH]2)nnc1-c1ccc(OC)cc1 | 3.16 µM (active) |  |
| O=C(O)C/C(=C\c1ccco1)C(=O)O |  | -18.3% [at 11.4 µM] |
| Cc1noc(C)c1C(=O)N1CCC2(CCCN(C(c3ccccc3)c3ccccc3)C2)CC1 | inactive |  |
| CS(=O)(=O)c1ccccc1-c1nc(-c2cc(C(F)(F)F)cc(C(F)(F)F)c2)no1 |  | 4.25% [at 2.29 µM] |
| COc1ccccc1CN1CCC2(CC1)CCN(C(=O)c1ccco1)CC2 | inactive |  |
| CCC(=O)Nc1cc(-c2nn(C)c(=O)c3ccccc23)ccc1N1CCCCC1 | inactive |  |

| Compound | AC50 | activity, negative = inhibition |
| --- | --- | --- |
| Nc1nc(SCc2ccccc2Cl)cc(C(=O)O)n1 |  | -1.56% [at 11.4 µM] |
| COc1ccc(CCNC(=O)CCCCCN2C(=O)c3ccccc3C2=O)cc1 | 6.31 µM (active) |  |
| CC(C)(C)c1cc(C(=O)O)c(CN2CCCCC2)o1 | inactive |  |
| N[C@H](C(=O)O)C1[C@H](C(=O)O)[C@H]1C(=O)O (stereo partly specified) | inactive |  |
| C[N+]1(CCOc2ccc([N+](=O)[O-])cc2)CCOCC1 | inactive |  |
| COc1ccc(CNC(=O)C2CC(c3cccc([N+](=O)[O-])c3)=NO2)cc1 (stereo unspecified) | 6.31 µM (active) |  |
| COc1ccc(CNc2ccnc(-c3ccccc3CN(C)C)n2)c(OC)c1 | 5.01 µM (active) |  |
| CC(C)c1cccc2c([Si](C)(C)C)c3c(nc12)-c1cccc(=O)n1C3 | 25.1 µM (active) |  |
| O=C1COC(c2ccccc2O)=NN1CCCN1CCCC1 |  | -10.8% [at 11.4 µM] |
| COC(=O)[C@@]1(Cc2ccc(OC)cc2)[C@H]2c3cc(C(=O)N4CCCC4)n(CCn4cc([N+](=O)[O-])nc4C)c3C[C@H]2CN1C(=O)c1ccccc1 | 3.98 µM (active) |  |
| COCC(=O)N1CCC[C@@]2(CCN(Cc3ccccc3OC)C2)C1 | inactive |  |
| NCCCCCC(=O)O | inactive |  |
| CCCOc1ccc(/C=C/C(=O)Nc2ccc([N+](=O)[O-])cc2C)cc1 |  | 2.56% [at 11.4 µM] |
| Cn1c(=O)n(C)c2cc(/C=N/n3cnnc3)ccc21 |  | 2.58% [at 2.29 µM] |
| COc1cc(C)cc2c(-c3c(O)cc(O)c4c3C[C@H](C)N[C@@H]4C)cc(-c3cc(-c4c(O)cc(O)c5c4C[C@H](C)N[C@@H]5C)c4cc(C)cc(OC)c4c3O)c(O)c12 |  | -3.16% [at 11.4 µM] |
| COc1cc(CNCCc2ccccc2)ccc1OCC(=O)NC(C)(C)C | inactive |  |
| CCNc1ncc2nc(-c3cccs3)c(=O)n(Cc3ccc(F)cc3)c2n1 | 15.8 µM (active) |  |
| CC1(C)Oc2ccc(C#N)cc2[C@H](N2CCCC2=O)[C@H]1O | inactive |  |

— PubChem BioAssay AID1851 (National Center for Advancing Translational Sciences (NCATS), 2009)
